Laboratory results: PubChem BioAssay AID1159580 (chemical genetic matrix, 2015)
Several values for one entry are separate records, joined by “and”; a condition that tells them apart may be missing. Equal entries are not always repeated. Screen size: about 5,500 compounds; about 2,000 (36%) were called active. Another 18% or so got no clear call; they are omitted. No stated cut-off is given here; in the data, active means normalized growth mostly below about 0.91 (no sharp cut-off); inconclusive means no clear call, values can overlap the other calls; inactive means mostly above about 0.92. This is one part of the list.

Experiment: chemical genetic growth profiling, strain panel (AID 1159580);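 further: tested at 20 µM; growth read once vehicle control cultures reached saturation at 30 °C; 1 = growth at the plate median or of vehicle wells; lower values mean less growth of the strain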
Details: S. cerevisiae deletion strains, growth OD

Measured: normalized growth

CC(=O)O[C@H]1CC[C@]2(C)C3CC[C@@]4(C)C(CC5O[C@@]6(CCC(C)CO6)[C@@H](C)C54)C3CC[C@@H]2C1 (stereo not given in full)
inactive: locus YAL021C, strain ccr4, hits give low values 1.02 | locus YAL026C, strain drs2, hits give low values 1.02 | locus YAL030W, strain snc1, hits give low values 1.01 | locus YBL061C, strain skt5, hits give low values 1.01 | locus YBR009C, strain hhf1, hits give low values 1.03 | locus YBR021W, strain FUR4, hits give low values 0.996 | locus YBR023C, strain chs3, hits give low values 1.01 | locus YBR171W, strain sec66, hits give low values 1.03 | locus YBR229C, strain ROT2, hits give low values 0.99 | locus YBR231C, strain swc5, hits give low values 1 | locus YBR279W, strain paf1, hits give low values 1.01 | locus YCL011C, strain gbp2, hits give low values 1 | locus YCL016C, strain dcc1, hits give low values 1.01 | locus YCL029C, strain bik1, hits give low values 0.993 | locus YCL069W, strain vba3, hits give low values 1.02 | locus YCR088W, strain abp1, hits give low values 1.02 | locus YDL005C, strain med2, hits give low values 1.03 | locus YDL035C, strain GPR1, hits give low values 1.03 | locus YDL040C, strain nat1, hits give low values 1 | locus YDL074C, strain BRE1, hits give low values 1.02 | locus YDL101C, strain DUN1, hits give low values 0.986 | locus YDL185W, strain tfp1, hits give low values 0.986 | locus YDL192W, strain arf1, hits give low values 0.997 | locus YDR001C, strain nth1, hits give low values 1.01 | locus YDR069C, strain doa4, hits give low values 1.01 | locus YDR101C, strain arx1, hits give low values 0.992 | locus YDR137W, strain rgp1, hits give low values 1.04 | locus YDR159W, strain sac3, hits give low values 1.01 | locus YDR162C, strain NBP2, hits give low values 1.02 | locus YDR195W, strain ref2 1.03 | locus YDR297W, strain sur2, hits give low values 1 | locus YDR318W, strain mcm21, hits give low values 0.997 | locus YDR334W, strain swr1, hits give low values 1.03 | locus YDR335W, strain msn5, hits give low values 1.02 | locus YDR388W, hits give low values 0.991 | locus YDR392W, strain spt3, hits give low values 1.03 | locus YDR502C, strain sam2, hits give low values 0.977 | locus YEL003W, strain gim4, hits give low values 1.03 | locus YEL037C, strain rad23, hits give low values 1.02 | locus YEL061C, strain CIN8 (second series), hits give low values 1.05 | locus YEL061C, strain CIN8, hits give low values 1 | locus YER015W, strain faa2, hits give low values 1.01 | locus YER016W, strain bim1, hits give low values 1 | locus YER110C, hits give low values 0.991 | locus YER111C, strain swi4, hits give low values 1.02 | locus YER155C, strain BEM2 (second series), hits give low values 1.04 | locus YER155C, strain BEM2, hits give low values 0.975 | locus YER167W, strain BCK2, hits give low values 0.998 | locus YFR010W, strain ubp6, hits give low values 1.01 | locus YGL078C, strain dbp3, hits give low values 0.98 | locus YGL167C, strain pmr1, hits give low values 1 | locus YGL173C, strain kem1, hits give low values 1.01 | locus YGL227W, strain vid30, hits give low values 1.02 | locus YGL240W, strain doc1, hits give low values 1.02 | locus YGL248W, strain PDE1, hits give low values 0.985 | locus YGL253W, strain hxk2, hits give low values 1.01 | locus YGR135W, strain pre9, hits give low values 0.97 | locus YGR229C, strain SMI1, hits give low values 1.08 | locus YGR252W, strain gcn5, hits give low values 0.949 | locus YHR013C, strain ard1, hits give low values 1.01 | locus YHR027C, strain rpn1, hits give low values 1.02 | locus YHR030C, strain SLT2, hits give low values 0.989 and 0.998 | locus YHR079C, strain IRE1 (second series), hits give low values 0.989 | locus YHR079C, strain IRE1, hits give low values 1.01 | locus YHR094C, strain hxt1, hits give low values 0.996 | locus YHR129C, strain ARP1, hits give low values 0.996 | locus YHR142W, strain chs7, hits give low values 1.03 | locus YHR200W, strain rpn10, hits give low values 0.989 | locus YIL066C, strain RNR3, hits give low values 1.01 | locus YIL073C, strain SPO22, hits give low values 1.06 | locus YIL125W, strain kgd1, hits give low values 1 | locus YIR030C, strain dcg1, hits give low values 0.992 | locus YJL092W, strain hpr5, hits give low values 1.03 | locus YJL095W, strain BCK1 (second series), hits give low values 1 | locus YJL095W, strain BCK1, hits give low values 0.987 and 1.01 | locus YJL115W, strain asf1, hits give low values 1.01 | locus YJL129C, strain trk1, hits give low values 1.03 | locus YJL134W, strain LCB3, hits give low values 0.987 | locus YJL154C, strain vps35, hits give low values 1.01 | locus YJL164C, strain tpk1, hits give low values 1.01 | locus YJL166W, strain qcr8, hits give low values 1.01 | locus YJL168C, strain set2, hits give low values 0.993 | locus YJL187C, strain SWE1 (second series), hits give low values 0.975 | locus YJL187C, strain SWE1, hits give low values 1.01 | locus YJR043C, strain POL32, hits give low values 1.01
